Test results as given in PubChem BioAssay (Tox21).
“And” between values parts separate entries of the source, which are not always exact repeats. Equal values may be shown once. Records with an inconclusive call do not appear. Where a call stands in place of a potency, no number is given. Some compounds were tested as several samples or in several runs, with calls that do not always agree. The source made the active and inactive calls. The call rests on the fitted dose curve; in most records, active means well fitted activation curve with a large enough effect in the repeat runs; inconclusive means weak or mixed curves; inactive means flat fitted curve, though single readings scatter.

Test: A CellTox Green Cytotoxicity Assay to monitor cytotoxicity in HEK293 cells - 40 hour (AID 1224871); further: nearly all actives have a fitted effect of over 45% in size
Settings: CellTox Green fluorescence; series mostly up to 76.8 µM; cytotoxicity increase: at the top concentration
From the text: National Center for Advancing Translational Sciences [NCATS]
NIH Chemical Genomics Center [NCGC]
U.S. Environmental Protection Agency [EPA]
National Institutes of Environmental Health Sciences [NIEHS]
National Toxicology Program [NTP]
Cell-based models are critical for drug discovery. Determining the natural cytotoxic effects resulting from test compounds is an essential research activity. A CellTox Green Cytotoxicity Assay to monitor cytotoxicity in real time of continues cell culture during 40 hours of the compound treatment was used to screen Tox21 10K library compounds in Hek293 cells. CellTox Green Cytotoxicity Assay is a nonlytic, homogeneous, biofluorescent method to measure cytotoxicity in cell culture after experimental manipulation. The assay system uses a proprietary asymmetric cyanine dye that is excluded from viable cells but preferentially stains the dead cell's DNA. […] Viable cells produce no appreciable increases in fluorescence. Therefore, the fluorescence signal produced by the binding interaction with dead cell DNA is proportional to cytotoxicity.
The mixture of Hek293 cell suspension and reagents were dispensed at 600cells/6 ul/well in 1536-well tissue culture treated black solid bottom plates using a Multidrop dispenser. After the assay plates were incubated at a 37 C/5% CO2 incubator for 5 hours, 23 nL of compounds dissolved in DMSO, positive and negative controls was transferred to the assay plate by a pintool work station. The plates were incubated at 37 C for 40 hours. The fluorescence intensity were measured at 0h, 8h, 16h, 24h, 32h and 40h time points using ViewLux plate reader during compound treatment.
Potency means the concentration at half of the fitted maximal effect.

Row | Compound | Potency | cytotoxicity increase
1 | CCCCC(CC)CO (stereo not given) | inactive | –
2 | CCCCCCCC(=O)OC | inactive | –
3 | C[Si](O[Si](C)(C)C)O[Si](C)(C)C | inactive | –
4 | CCCCCCCCCCCCS | inactive | –
5 | CCCSc1ccc2nc(NC(=O)OC)[nH]c2c1 | inactive | –
6 | CC1=C(C)S(=O)(=O)CCS1(=O)=O | – | 2.69% (inactive)
7 | CC(O)COCC(C)O (stereo not given) | inactive | –
8 | c1ccc(OCCOc2ccccc2)cc1 | inactive | –
9 | CC(=O)Nc1cccc(O)c1 | inactive | –
10 | O=C(O)c1cc(C(=O)O)cc(S(=O)(=O)O)c1 | inactive | –
11 | CC1=CC(=O)NS(=O)(=O)O1 | inactive | –
12 | OC[C@H]1O[C@@](CO)(O[C@H]2O[C@H](CO)[C@@H](O)[C@H](O)[C@H]2O)[C@@H](O)[C@@H]1O | – | -14.3% (inactive)
13 | C=C(C)C(=O)Nc1ccc(Cl)c(Cl)c1 | inactive | –
14 | CC(C)c1ccc(S(=O)(=O)O)cc1 | inactive | –
15 | COCCCOc1ccnc(CS(=O)c2nc3ccccc3[nH]2)c1C (stereo not given) | – | -16% [at 35.3 µM] (inactive)
16 | CC1CCC2CC1C2(C)C (stereo not given) | inactive | –
17 | CC(=O)c1ccccc1 | inactive | –
18 | CCCC(C)=O | inactive | –
19 | O=C1CCC(N2C(=O)c3ccccc3C2=O)C(=O)N1 (stereo not given) | inactive | –
20 | O=c1[nH]nnc2ccccc12 | inactive | –

Row | Compound | Potency | cytotoxicity increase
21 | CCc1ccc(CCOc2ccc(CC3SC(=O)NC3=O)cc2)nc1 (stereo not given) | inactive | –
22 | OCCOCCOCCO | inactive | –
23 | CN(C)CCC(c1ccccc1)c1ccccn1 (stereo not given) | inactive | –
24 | C#CCN(C)Cc1ccccc1 | inactive | –
25 | CN(C)CCOCCN(C)C | inactive and 43.6 µM (active) | –
26 | O=C(O)CC(C(=O)O)C(CC(=O)O)C(=O)O (stereo not given) | inactive | –
27 | COc1ccc(Nc2ccccc2)c(C)c1 | inactive and 43.6 µM (active) | –
28 | Fc1ccc(Br)cc1 | inactive | –
29 | Nc1ccccc1[N+](=O)[O-] | inactive | –
30 | CC(c1cc2ccccc2s1)N(O)C(N)=O (stereo not given) | – | -0.403% [at 35.3 µM] (inactive)
31 | CC(=O)OCC(=O)[C@@]12N=C(C)O[C@@H]1C[C@H]1[C@@H]3CCC4=CC(=O)C=C[C@]4(C)[C@H]3[C@@H](O)C[C@@]12C | inactive | –
32 | O=C(O)CCCC[C@@H]1SC[C@@H]2NC(=O)N[C@@H]21 | inactive | –
33 | CCc1cccc(C)c1N | inactive | –
34 | CCCCOC(=O)COc1ccc(Cl)cc1Cl | inactive | –
35 | O=C(O)c1ccc2c(c1)C(=O)OC2=O | – | 0.727% (inactive)
36 | Cc1cnc(C(=O)NCCc2ccc(S(=O)(=O)NC(=O)NC3CCCCC3)cc2)cn1 | inactive | –
37 | O=c1[nH]c(=O)n([C@H]2CCCO2)cc1F | inactive | –
38 | FC(F)(F)c1ccc(Cl)c(Cl)c1 | inactive | –
39 | Cc1occc(=O)c1O | inactive | –
40 | C=C(C)C(=O)OCCOCCOCCOC(=O)C(=C)C | inactive | –
